{"source": "PubChem BioAssay (NCATS)", "note": "Records with an inconclusive call do not appear. A number with no mark means an inactive call. Activity calls are given as the source filed them. Calls come from the whole dose curve; as a rule, active = well fitted cell-killing curve with a large enough effect; inconclusive = small, poorly fitted or top-dose-only effect; inactive = flat fitted curve, though single readings scatter."}
{"experiment": "Cell Viability - LYMP2-015 (AID 971);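 note: 0% = DMSO only and full effect = 92 µM tetraoctylammonium bromide; nearly all actives have a fitted effect of over 55% in size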", "conditions": "LYMP2-015 lymphoblastoid cell viability; series mostly up to 92.2 µM; activity change, negative = lower viability: at the top concentration", "text": "NIH Chemical Genomics Center [NCGC]\nNIH Molecular Libraries Screening Centers Network [MLSCN]\nNational Institutes of Environmental Health Sciences [NIEHS]\nNational Toxicology Program [NTP]\nWe have developed a 1536-well cell-based assay for quantitative high throughput screening (qHTS) against a number of cell lines to determine in vitro cytotoxicity of small molecules. This particular assay uses a human lymphoblastoid cell line (LYMP2-015) purchased from Coriell Institute for Medical Research.\nNCGC Assay Protocol Summary:\nThe CellTiter-Glo luminescent cell viability assay (Promega) is a homogeneous method to measure the number of viable cells in culture. The end point readout of this assay is based on quantitation of intracellular ATP, an indicator of metabolic activity, using the luciferase reaction. Luciferase catalyzes the oxidation of beetle Luciferin to oxyluciferin and light in the presence of ATP. The luminescent signal is proportional to amount of ATP present.\nUsing the CellTiter-Glo luminescent cell viability assay, the amount of cellular ATP was measured in the lymphoblastoid cell line with complete culture medium following compound treatment for 24 hours. The assay was performed in opaque white Kalypsys 1536-well plates. In the screen, tetraoctylammonium bromide was used as positive control. Library compounds were measured for their ability to cause acute toxicity in the cell line, as reflected by a decrease in intracellular ATP levels, in a concentration-dependent manner. […] AC50 values were determined from concentration-response data modeled with the standard Hill equation.\nqHTS protocol for CellTiter Glo lymphoblastoid cellular assay\n[Step] [Parameter] [Value] [Description]\n1. Reagent; 5 uL; 2500 lymphoblastoid cells/well\n2. Time; 5 hr; 37 C incubation\n4. Controls; 23 nL; Tetraoctylammonium bromide 6.4pM to 92 uM\n5. Time; 24 hr; 37 C incubation\n6. Reagent; 5 uL; CellTiter Glo reagent\n7. Time; 30 min; Room Temperature\n8. Detection; Luminescence; Viewlux plate reader\nKeywords: cell viability, cytotoxicity, lymphoblastoid cell line, luminescence, NTPHTS, NTPHTS_NCGC, NIEHS, DSSTox, MLSMR, MLSCN, NIH Roadmap, qHTS, NCGC", "units": {"activity change, negative = lower viability": "%"}}
{"smiles": "CCC(O)OC(O)CC", "note": "(stereo not given)", "Potency": "inactive"}
{"smiles": "COc1ccc2nc(N)sc2c1", "activity change, negative = lower viability": -19.9}
{"smiles": "O=C(O)c1ccccc1C(c1ccc(O)cc1)c1ccc(O)cc1", "activity change, negative = lower viability": -7.82}
{"smiles": "c1ccccc1", "Potency": "inactive"}
{"smiles": "CCCCOCCO", "Potency": "inactive"}
{"smiles": "COC(=O)c1ccc(C=O)cc1", "activity change, negative = lower viability": -5.22}
{"smiles": "ClCCCl", "activity change, negative = lower viability": -0.298}
{"smiles": "OCCNCCO", "activity change, negative = lower viability": 5.31}
{"smiles": "c1ccc2c(c1)[nH]c1ccccc12", "activity change, negative = lower viability": -8.09}
{"smiles": "CCCCCCCCO", "activity change, negative = lower viability": -10.3}
{"smiles": "c1ccc2c(c1)c1cccc3ccc4cccc2c4c31", "activity change, negative = lower viability": -7.91}
{"smiles": "C[C@H](CCC(=O)O)[C@H]1CC[C@H]2[C@@H]3CC[C@@H]4C[C@H](O)CC[C@]4(C)[C@H]3CC[C@]12C", "activity change, negative = lower viability": -15}
{"smiles": "COc1c2ccoc2cc2oc(=O)ccc12", "activity change, negative = lower viability": -8.53}
{"smiles": "C=CC(=C)CCC=C(C)C", "activity change, negative = lower viability": -5.72}
{"smiles": "O=C(O)c1ccc(O)cc1O", "Potency": "inactive"}
{"smiles": "C=Cc1ccccc1Cl", "activity change, negative = lower viability": -3.48}
{"smiles": "O[C@@H]([C@H](O)[C@@H](O)CBr)[C@@H](O)CBr", "activity change, negative = lower viability": -14.6}
{"smiles": "Nc1ccc(Cl)cc1Cl", "activity change, negative = lower viability": -12.3}
{"smiles": "CC12CCC(CC1=O)C2(C)C", "note": "(stereo not given)", "activity change, negative = lower viability": -5.96}
{"smiles": "O=C(/C=C/c1ccc(O)c(O)c1)O[C@@H](C(=O)O)[C@@H](OC(=O)/C=C/c1ccc(O)c(O)c1)C(=O)O", "activity change, negative = lower viability": 5.67}
{"smiles": "Cc1cccc([N+](=O)[O-])c1C", "activity change, negative = lower viability": -9.51}
{"smiles": "CCCN(CCC)C(=O)SCC", "activity change, negative = lower viability": -9.56}
{"smiles": "Cc1c(N=C=O)cccc1N=C=O", "activity change, negative = lower viability": 3.02}
{"smiles": "CCCCCCCCCCCCCCC1CO1", "note": "(stereo not given)", "activity change, negative = lower viability": -20}
{"smiles": "C1OCOCO1", "activity change, negative = lower viability": -4.36}
{"smiles": "CCC(C)c1ccccc1O", "note": "(stereo not given)", "Potency": "inactive"}
{"smiles": "Clc1cc(Cl)c(Cl)cc1Cl", "activity change, negative = lower viability": -18.1}
{"smiles": "O=C(O)CC(C(=O)O)C(CC(=O)O)C(=O)O", "note": "(stereo not given)", "activity change, negative = lower viability": -18.9}
{"smiles": "Cc1ccccc1C", "Potency": "inactive"}
{"smiles": "CN(C)CCCCCCN(C)C", "activity change, negative = lower viability": -1.98}
{"smiles": "COC(=O)c1ccc(C)cc1", "activity change, negative = lower viability": -7.62}
{"smiles": "COc1cc(/C=C/c2ccccc2)oc(=O)c1", "activity change, negative = lower viability": 5.69}
{"smiles": "CC1(C)CC(N=C=O)CC(C)(CN=C=O)C1", "note": "(stereo not given)", "activity change, negative = lower viability": -10.2}
{"smiles": "Nc1ccc(S(=O)(=O)O)cc1", "activity change, negative = lower viability": -2.6}
{"smiles": "Cc1ccc([N+](=O)[O-])c(C)c1", "activity change, negative = lower viability": 4.6}
{"smiles": "O=C1CCc2ccccc2O1", "activity change, negative = lower viability": -0.313}
{"smiles": "S=C1NC=NC2N=CNC12", "note": "(stereo not given)", "activity change, negative = lower viability": -26.5}
{"smiles": "CCCCCCCCCCCC(=O)O", "Potency": "inactive"}
{"smiles": "C=CCc1ccc(OC)c(OC)c1", "activity change, negative = lower viability": -9.23}
{"smiles": "CC1=CC(C)(C)Nc2ccccc21", "Potency": "inactive"}
